Data published in PubChem BioAssay (EPA / NIEHS).
Inconclusive results are not listed. Calls of active or inactive are those of the source. Rule for the calls, unless noted: active = hit-call score of the fitted dose curve at least 0.9, where 1 is the maximum; inactive = score below 0.9.

Experiments:
[1] = molecular target: Glucocorticoid receptor (Homo sapiens) (UniProt P04150); experiment: ATG_GR_TRANS: Attagene TRANS-FACTORIAL HepG2 Assay for human Glucocorticoid Receptor (GR) (AID 2282978; active = hit-call score of the fitted dose curve at least 0.9, where 1 is the maximum;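 note: activators score as hits since higher reporter transcript over DMSO is fitted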); conditions: HepG2 Attagene TRANS GR reporter, mRNA transcription
Chain of Glucocorticoid receptor (Homo sapiens) (P04150 whole entry, looked up, the tested form may be a part): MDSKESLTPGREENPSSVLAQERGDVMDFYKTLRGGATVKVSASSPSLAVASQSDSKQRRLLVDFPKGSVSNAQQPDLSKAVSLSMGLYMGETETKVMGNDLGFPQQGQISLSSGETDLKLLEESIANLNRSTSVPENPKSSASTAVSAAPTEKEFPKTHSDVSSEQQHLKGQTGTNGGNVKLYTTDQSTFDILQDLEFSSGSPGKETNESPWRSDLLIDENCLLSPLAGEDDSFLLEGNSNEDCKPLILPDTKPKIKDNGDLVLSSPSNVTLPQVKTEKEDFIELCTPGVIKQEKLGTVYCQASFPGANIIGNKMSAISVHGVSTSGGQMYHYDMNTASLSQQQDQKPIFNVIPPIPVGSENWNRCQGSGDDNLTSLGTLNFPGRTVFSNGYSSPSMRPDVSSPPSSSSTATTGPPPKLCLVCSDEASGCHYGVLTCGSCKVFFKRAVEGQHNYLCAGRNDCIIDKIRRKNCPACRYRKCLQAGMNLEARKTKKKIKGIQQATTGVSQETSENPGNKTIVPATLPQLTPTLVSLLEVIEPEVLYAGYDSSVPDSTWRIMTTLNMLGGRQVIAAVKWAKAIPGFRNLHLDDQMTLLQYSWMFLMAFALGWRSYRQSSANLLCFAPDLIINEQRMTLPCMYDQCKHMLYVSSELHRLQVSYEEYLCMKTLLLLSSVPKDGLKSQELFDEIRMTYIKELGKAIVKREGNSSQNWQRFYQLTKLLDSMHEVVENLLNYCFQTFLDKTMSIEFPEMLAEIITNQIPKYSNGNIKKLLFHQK
In short: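 In this trans-factorial format, exogenous NR-GAL4 chimeric proteins in transfected HepG2 cells regulate GAL4-UAS reporter transcription. After 24 h treatment, reporter mRNA induction relative to DMSO is read by RT-PCR and capillary electrophoresis.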

[2] = molecular target: Oxysterols receptor LXR-beta (Homo sapiens) (UniProt P55055); experiment: ATG_LXRb_TRANS: Attagene TRANS-FACTORIAL HepG2 Assay for human Liver X Receptor beta (LXRb) (AID 2282981; active = hit-call score of the fitted dose curve at least 0.9, where 1 is the maximum); conditions: HepG2 Attagene TRANS GAL4-LXRb reporter, mRNA
Chain of Oxysterols receptor LXR-beta (Homo sapiens) (P55055 whole entry, looked up, the tested form may be a part): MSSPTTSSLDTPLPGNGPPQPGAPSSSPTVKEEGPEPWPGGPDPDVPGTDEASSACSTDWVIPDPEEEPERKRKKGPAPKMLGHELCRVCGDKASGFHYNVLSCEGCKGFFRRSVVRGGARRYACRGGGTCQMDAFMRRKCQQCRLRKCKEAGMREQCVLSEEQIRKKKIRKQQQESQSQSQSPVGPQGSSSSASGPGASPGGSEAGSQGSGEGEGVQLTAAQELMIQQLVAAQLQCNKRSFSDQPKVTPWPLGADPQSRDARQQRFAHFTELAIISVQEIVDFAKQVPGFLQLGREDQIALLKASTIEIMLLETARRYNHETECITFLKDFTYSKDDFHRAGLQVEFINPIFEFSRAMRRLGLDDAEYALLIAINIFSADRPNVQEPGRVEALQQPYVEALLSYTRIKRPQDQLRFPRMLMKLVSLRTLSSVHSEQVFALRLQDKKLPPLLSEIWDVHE
In short: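 After 24 h of chemical treatment, transfected HepG2 cells yield total RNA; reporter cDNA is PCR-amplified, FAM-labelled, HpaI-cut and run on capillary electrophoresis. Signal reflects chimeric LXRb-Gal4 activity on GAL4-UAS reporters.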

[3] = molecular target: Hepatocyte nuclear factor 4-alpha (Homo sapiens) (UniProt P41235); experiment: ATG_HNF4a_TRANS: Attagene TRANS-FACTORIAL HepG2 Assay for human Hepatocyte Nuclear Factor 4 alpha (HNF4a) (AID 2282982; active = hit-call score of the fitted dose curve at least 0.9, where 1 is the maximum); conditions: HepG2 HNF4a transactivation reporter, mRNA readout
Chain of Hepatocyte nuclear factor 4-alpha (Homo sapiens) (P41235 whole entry, looked up): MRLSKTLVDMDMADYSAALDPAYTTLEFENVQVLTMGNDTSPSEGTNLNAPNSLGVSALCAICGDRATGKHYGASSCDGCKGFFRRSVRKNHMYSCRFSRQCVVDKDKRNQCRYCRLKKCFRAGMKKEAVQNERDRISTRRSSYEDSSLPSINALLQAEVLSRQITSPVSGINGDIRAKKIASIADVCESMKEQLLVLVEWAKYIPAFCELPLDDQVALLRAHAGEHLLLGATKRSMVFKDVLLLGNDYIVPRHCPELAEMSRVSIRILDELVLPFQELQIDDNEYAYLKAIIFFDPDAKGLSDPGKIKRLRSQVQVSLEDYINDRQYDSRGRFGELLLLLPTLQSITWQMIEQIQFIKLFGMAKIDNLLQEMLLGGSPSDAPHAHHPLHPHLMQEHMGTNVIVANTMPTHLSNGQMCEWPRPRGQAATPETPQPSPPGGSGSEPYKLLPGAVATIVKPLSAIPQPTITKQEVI
In short: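 Multiplexed reporter assay: transfected HepG2, 24 h exposure, total RNA → oligo(dT) RT → PCR → 6-FAM extension → HpaI digest → CE fluorescence. DMSO = negative control.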

[4] = ATG_M_06_TRANS: Attagene TRANS-FACTORIAL HepG2 Assay for M06 Transcription Factor (Internal Marker) (AID 2282983; active = hit-call score of the fitted dose curve at least 0.9, where 1 is the maximum;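 note: reporter transcript level by RT-PCR then capillary electrophoresis fluorescence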); conditions: HepG2 Attagene TRANS M06 internal marker reporter
In short: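 In this multiplexed HepG2 system, compounds are incubated 24 h with cells carrying GAL4-UAS reporter units. Reporter RNA is amplified and resolved by capillary electrophoresis, and induction is scored against DMSO.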

[5] = ATG_M_32_TRANS: Attagene TRANS-FACTORIAL HepG2 Assay for M32 Transcription Factor (Internal Marker) (AID 2282984; active = hit-call score of the fitted dose curve at least 0.9, where 1 is the maximum;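 note: transcript level of a background control reporter unit measured by RT-PCR and capillary electrophoresis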); conditions: HepG2 Attagene TRANS M32 internal marker reporter
In short: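 Cell-based TRANS-format assay in HepG2: exogenous chimeric GAL4 reporter units transiently expressed, compounds applied 24 h. Reporter mRNA detected by RT-PCR plus capillary electrophoresis; this readout is an internal background marker.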

[6] = molecular target: Nuclear receptor subfamily 4 group A member 2 (Homo sapiens) (UniProt P43354); experiment: ATG_NURR1_TRANS: Attagene TRANS-FACTORIAL HepG2 Assay for human Nuclear Receptor Related Protein 1 (NURR1) (AID 2282985; active = hit-call score of the fitted dose curve at least 0.9, where 1 is the maximum); conditions: HepG2 Attagene TRANS reporter, mRNA readout
Chain of Nuclear receptor subfamily 4 group A member 2 (Homo sapiens) (P43354 whole entry, looked up, the tested form may be a part): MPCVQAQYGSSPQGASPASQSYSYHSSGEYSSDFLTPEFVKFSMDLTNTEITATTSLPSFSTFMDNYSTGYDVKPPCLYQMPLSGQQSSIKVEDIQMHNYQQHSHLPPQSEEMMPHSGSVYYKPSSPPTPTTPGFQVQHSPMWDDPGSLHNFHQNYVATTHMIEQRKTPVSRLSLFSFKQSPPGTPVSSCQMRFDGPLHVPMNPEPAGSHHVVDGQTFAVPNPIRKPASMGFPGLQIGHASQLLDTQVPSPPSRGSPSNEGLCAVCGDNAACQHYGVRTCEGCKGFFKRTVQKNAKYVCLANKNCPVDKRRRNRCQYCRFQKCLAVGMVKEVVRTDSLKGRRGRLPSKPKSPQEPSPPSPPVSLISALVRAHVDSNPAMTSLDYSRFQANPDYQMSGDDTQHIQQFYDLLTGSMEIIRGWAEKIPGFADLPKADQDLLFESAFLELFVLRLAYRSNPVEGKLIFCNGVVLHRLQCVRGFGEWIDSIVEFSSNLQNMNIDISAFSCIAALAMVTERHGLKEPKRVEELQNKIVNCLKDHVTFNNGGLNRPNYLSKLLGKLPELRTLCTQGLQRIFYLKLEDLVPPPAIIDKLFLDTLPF
In short: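 Measures transcriptional activation by an exogenous NR-Gal4 chimera in transfected HepG2 liver cells. After 24 h, reporter RNA is reverse-transcribed, amplified and resolved by capillary electrophoresis; DMSO defines baseline.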

[7] = molecular target: Transcriptional activator Myb (Homo sapiens) (UniProt P10242); experiment: ATG_Myb_CIS: Attagene CIS-FACTORIAL HepG2 Assay for human Myeloblastosis (Myb) Proto-Oncogene Transcription Factor (AID 2282986); conditions: HepG2 Attagene CIS-FACTORIAL Myb reporter transcription; actives raise or lower the signal
Chain of Transcriptional activator Myb (Homo sapiens) (P10242 whole entry, looked up): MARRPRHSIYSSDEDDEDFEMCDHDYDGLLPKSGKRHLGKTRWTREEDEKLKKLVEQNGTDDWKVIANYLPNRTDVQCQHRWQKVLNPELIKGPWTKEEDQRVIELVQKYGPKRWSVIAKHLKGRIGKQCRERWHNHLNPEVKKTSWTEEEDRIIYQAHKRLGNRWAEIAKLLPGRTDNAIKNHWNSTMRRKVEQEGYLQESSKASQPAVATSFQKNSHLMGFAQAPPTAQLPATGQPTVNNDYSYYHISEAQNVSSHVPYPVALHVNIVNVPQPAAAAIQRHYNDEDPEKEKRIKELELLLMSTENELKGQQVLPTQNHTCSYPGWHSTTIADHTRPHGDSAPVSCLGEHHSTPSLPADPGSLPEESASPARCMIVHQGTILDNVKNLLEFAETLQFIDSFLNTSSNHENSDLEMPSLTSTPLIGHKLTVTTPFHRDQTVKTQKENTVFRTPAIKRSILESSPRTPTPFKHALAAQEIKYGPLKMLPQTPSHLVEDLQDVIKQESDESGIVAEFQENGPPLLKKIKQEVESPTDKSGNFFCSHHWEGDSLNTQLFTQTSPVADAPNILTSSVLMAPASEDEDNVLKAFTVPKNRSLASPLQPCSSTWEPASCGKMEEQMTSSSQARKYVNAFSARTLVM
In short: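 Steps: transfect HepG2 with cis-regulated reporter units; dose with chemical for 24 h; isolate RNA, reverse-transcribe, PCR-amplify and FAM-label reporter sequences; digest with HpaI; resolve by capillary electrophoresis. Activity fitted in both directions relative to DMSO.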

[8] = molecular target: Nuclear respiratory factor 1 (Homo sapiens) (UniProt Q16656); experiment: ATG_NRF1_CIS: Attagene CIS-FACTORIAL HepG2 Assay for human Nuclear Respiratory Factor 1 (NRF1) Orphan Gene (AID 2282987); conditions: HepG2 NRF1 cis-element reporter, Attagene multiplex; actives raise or lower the signal
Chain of Nuclear respiratory factor 1 (Homo sapiens) (Q16656 whole entry, looked up, the tested form may be a part): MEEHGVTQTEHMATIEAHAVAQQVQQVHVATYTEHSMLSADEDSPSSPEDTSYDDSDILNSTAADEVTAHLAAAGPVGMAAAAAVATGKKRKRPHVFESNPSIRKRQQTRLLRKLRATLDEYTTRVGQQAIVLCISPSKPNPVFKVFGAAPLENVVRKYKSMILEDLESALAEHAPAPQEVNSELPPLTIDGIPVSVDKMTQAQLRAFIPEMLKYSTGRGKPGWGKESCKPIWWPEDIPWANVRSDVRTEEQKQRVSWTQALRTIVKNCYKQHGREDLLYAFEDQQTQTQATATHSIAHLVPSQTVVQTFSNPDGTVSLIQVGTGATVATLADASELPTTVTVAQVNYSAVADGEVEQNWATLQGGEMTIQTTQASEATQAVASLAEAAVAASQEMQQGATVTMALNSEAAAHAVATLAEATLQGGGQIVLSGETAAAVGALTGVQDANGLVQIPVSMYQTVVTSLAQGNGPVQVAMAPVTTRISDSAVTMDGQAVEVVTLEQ
In short: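 Fluorescence intensity of labelled reporter cDNA fragments, resolved by capillary electrophoresis, served as readout for NRF1 cis-element activity. Transiently transfected HepG2 cells were dosed for 24 hours; activity in either direction was fitted against DMSO negative control.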

[9] = ATG_NFI_CIS: Attagene CIS-FACTORIAL HepG2 Assay for human Nuclear Factor I (NFI) (AID 2282989); conditions: HepG2 cis-regulatory reporter, NFI response element transcription; actives raise or lower the signal
In short: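 After transient transfection of HepG2 with cis-promoter reporter constructs and 24 h dosing, RNA is reverse-transcribed, amplified, 6-FAM end-labelled and HpaI-digested before capillary analysis. Bidirectional curve fitting against DMSO.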

[10] = ATG_NF_kB_CIS: Attagene CIS-FACTORIAL HepG2 Assay for human Nuclear Factor Kappa B (NF-kB) (AID 2282991); conditions: HepG2 Attagene cis-factorial NF-kB reporter mRNA; actives raise or lower the signal
In short: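 Endogenous transcription factor activity in HepG2 was captured via cis-regulated reporter constructs; after 24 h dosing, reporter mRNA was reverse-transcribed, amplified, fluorescently labelled and sized by capillary electrophoresis, with activity fitted bidirectionally relative to DMSO.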

[11] = ATG_NRF2_ARE_CIS: Attagene CIS-FACTORIAL HepG2 Assay for human Nuclear Factor Erythroid 2 Related Factor 2 (NFR2) response to Antioxidant Response Elements (ARE) (AID 2282992); conditions: HepG2 Attagene ARE/NRF2 reporter, transcription factor activity; actives raise or lower the signal
In short: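 Endogenous transcription factor activity in human liver HepG2 cells is tracked via a cis-element-driven reporter within a multiplexed set. mRNA induction is read by RT-PCR and capillary electrophoresis after 24 h, with DMSO as baseline.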

[12] = ATG_Oct_MLP_CIS: Attagene CIS-FACTORIAL HepG2 Assay for human Octamer-Binding Transcription Factor (Oct) (AID 2282993); conditions: HepG2 Attagene cis-factorial Oct reporter, mRNA; actives raise or lower the signal
In short: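 Cells of the HepG2 line express promoter-controlled reporter sequences whose mRNA levels, after 24 h treatment, are measured by RT-PCR and capillary electrophoresis. Increases and decreases are scored relative to DMSO.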

[13] = molecular target: Cellular tumor antigen p53 (Homo sapiens) (UniProt P04637); experiment: ATG_p53_CIS: Attagene CIS-FACTORIAL HepG2 Assay for human p53 Transcription Factor (AID 2282994); conditions: HepG2 p53 cis-element reporter, Attagene mRNA; actives raise or lower the signal
Chain of Cellular tumor antigen p53 (Homo sapiens) (P04637 whole entry, looked up, the tested form may be a part): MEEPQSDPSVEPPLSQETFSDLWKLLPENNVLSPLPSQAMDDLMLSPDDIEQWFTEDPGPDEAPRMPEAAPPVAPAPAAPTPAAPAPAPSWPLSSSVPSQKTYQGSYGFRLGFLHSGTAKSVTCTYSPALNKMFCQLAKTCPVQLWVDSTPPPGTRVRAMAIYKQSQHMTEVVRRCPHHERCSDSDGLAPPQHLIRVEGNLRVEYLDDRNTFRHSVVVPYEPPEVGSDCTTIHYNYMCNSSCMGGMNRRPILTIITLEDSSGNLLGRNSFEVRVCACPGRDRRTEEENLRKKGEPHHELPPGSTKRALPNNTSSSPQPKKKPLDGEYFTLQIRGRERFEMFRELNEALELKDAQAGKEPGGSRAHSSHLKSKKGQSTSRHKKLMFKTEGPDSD
In short: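 Steps: transfect HepG2 with multiplexed cis reporter constructs; dose chemicals 24 h; extract RNA, reverse-transcribe, PCR-amplify reporter sequences; FAM-label, HpaI-digest, resolve fragments by CE. Activity fitted both directions relative to DMSO.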

[14] = molecular target: Myc proto-oncogene protein (Homo sapiens) (UniProt P01106); experiment: ATG_Myc_CIS: Attagene CIS-FACTORIAL HepG2 Assay for human Myelocytomatosis (Myc) Proto-Oncogene Transcription Factor (AID 2282990); conditions: HepG2, Attagene cis-reporter transcription factor activity; actives raise or lower the signal
Chain of Myc proto-oncogene protein (Homo sapiens) (P01106 whole entry, looked up, the tested form may be a part): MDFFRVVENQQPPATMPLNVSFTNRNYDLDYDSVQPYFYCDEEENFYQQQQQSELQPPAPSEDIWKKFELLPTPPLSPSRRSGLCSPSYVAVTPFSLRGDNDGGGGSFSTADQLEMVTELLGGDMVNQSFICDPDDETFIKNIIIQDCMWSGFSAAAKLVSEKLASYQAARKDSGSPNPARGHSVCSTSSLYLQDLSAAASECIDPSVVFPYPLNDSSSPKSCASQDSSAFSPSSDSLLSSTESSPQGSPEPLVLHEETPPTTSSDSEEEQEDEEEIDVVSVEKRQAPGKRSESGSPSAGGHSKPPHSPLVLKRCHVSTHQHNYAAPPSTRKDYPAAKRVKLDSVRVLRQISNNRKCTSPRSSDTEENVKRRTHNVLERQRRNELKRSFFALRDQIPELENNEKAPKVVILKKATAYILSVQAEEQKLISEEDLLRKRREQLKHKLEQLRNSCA
In short: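 After 24 h chemical treatment of HepG2 cells carrying multiplexed cis-regulated reporter constructs, reporter transcripts quantified by RT-PCR and capillary electrophoresis of fluorescent fragments. Gain or loss fitted against DMSO baseline.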

[15] = BSK_3C_TissueFactor: BioMAP Diversity Plus: 3C Assay for Tissue Factor Biomarker Activity (AID 2282997); conditions: BioMAP 3C HUVEC, tissue factor biomarker readout; actives raise or lower the signal
In short: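 Readout: Tissue Factor ELISA. Cells: human primary umbilical vein endothelium. Time: 24 h after dosing. Analysis: bidirectional fit, DMSO baseline.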

[16] = BSK_3C_uPAR: BioMAP Diversity Plus: 3C Assay for Urokinase-type plasminogen activator receptor (uPAR) Biomarker Activity (AID 2282998); conditions: BioMAP 3C HUVEC, uPAR biomarker ELISA; actives raise or lower the signal
In short: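 Endothelial primary cells of human umbilical vein origin received test chemical; 24 h later uPAR was assayed by ELISA. Fitting was bidirectional, DMSO as negative control.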

[17] = BSK_3C_VCAM1: BioMAP Diversity Plus: 3C Assay for Vascular cell adhesion molecule 1 (VCAM1) Biomarker Activity (AID 2282999); conditions: BioMAP 3C HUVEC, VCAM1 ELISA, cytokine-stimulated; actives raise or lower the signal
In short: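 Activity fitted in both directions relative to DMSO, with ELISA measurement of the surface marker on primary HUVEC (3C) at 24 h post-treatment; parallel SRB staining (0.1% SRB, TCA-fixed, 560 nm) flagged overt cytotoxicity.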

[18] = molecular target: Oxysterols receptor LXR-alpha (Homo sapiens) (UniProt Q13133); experiment: ATG_LXRa_TRANS: Attagene TRANS-FACTORIAL HepG2 Assay for human Liver X Receptor alpha (LXRa) (AID 2282980; active = hit-call score of the fitted dose curve at least 0.9, where 1 is the maximum); conditions: HepG2 Attagene TRANS reporter, LXRa transactivation
Chain of Oxysterols receptor LXR-alpha (Homo sapiens) (Q13133 whole entry, looked up, the tested form may be a part): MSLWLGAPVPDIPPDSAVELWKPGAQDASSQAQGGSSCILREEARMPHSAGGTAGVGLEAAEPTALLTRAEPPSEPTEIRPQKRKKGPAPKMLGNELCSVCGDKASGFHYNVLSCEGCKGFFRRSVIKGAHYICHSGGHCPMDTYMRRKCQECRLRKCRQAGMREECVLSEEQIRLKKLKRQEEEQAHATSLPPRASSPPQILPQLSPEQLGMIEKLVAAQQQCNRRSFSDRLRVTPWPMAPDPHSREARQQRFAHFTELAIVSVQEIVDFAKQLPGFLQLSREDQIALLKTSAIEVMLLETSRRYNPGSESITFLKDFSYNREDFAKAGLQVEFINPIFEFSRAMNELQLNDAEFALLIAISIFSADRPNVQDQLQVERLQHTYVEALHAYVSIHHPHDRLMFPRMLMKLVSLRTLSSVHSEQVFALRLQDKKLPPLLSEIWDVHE
In short: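 HepG2 cells were transiently transfected with multiplexed reporter units driven by chimeric LXRa–GAL4 fusion proteins, then dosed for 24 h. Reporter mRNA was quantified by RT-PCR, fluorescent labelling and capillary electrophoresis; gain of signal fitted against DMSO baseline.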

Measured: AC50

CC(=O)OC(C)c1ccccc1 (centres undefined)
not listed: [14] | [15] | [16] | [17] | [18]
inactive: all other assays above

Clc1cc(Cl)c(Cl)c(Cl)c1Cl
active: [15] 3.97 µM
not listed: [10] | [18]
inactive: all other assays above

Nc1cccc(N)n1
not listed: [2] | [5] | [10] | [13] | [18]
inactive: all other assays above

C=CC(=O)O[C@H]1C[C@@H]2CC[C@@]1(C)C2(C)C
active: [14] 167 µM | [10] 181 µM | [11] 32.1 µM
not listed: [5] | [15] | [16] | [17] | [18]
inactive: all other assays above

c1ccc2c(c1)[nH]c1ccccc12
not listed: [4] | [8] | [10] | [18]
inactive: all other assays above

CC(=O)OCc1ccccc1
not listed: [6] | [13] | [15] | [16] | [17] | [18]
inactive: all other assays above

CCCCOCCOCCOC(C)=O
inactive: [1] | [2] | [7] | [8] | [9] | [14] | [10] | [11] | [12] | [13]

CCCCCCCCC(CO)CCCCCC (centres undefined)
active: [8] 117 µM | [14] 179 µM | [11] 81.3 µM
not listed: [3] | [6] | [9] | [10] | [13] | [18]
inactive: all other assays above

O=C(O)CCCC(=O)O
not listed: [8] | [10] | [15] | [16] | [17] | [18]
inactive: all other assays above

CCCCCC[C@@H](O)C/C=C\CCCCCCCC(=O)OCC(O)CO (some centres undefined)
active: [6] 132 µM | [7] 145 µM | [8] 179 µM | [14] 162 µM | [11] 87.9 µM | [13] 181 µM
inactive: [1] | [2] | [3] | [5] | [9] | [10] | [12]

CC(C)c1cc(C(C)C)cc(C(C)C)c1
inactive: [1] | [2] | [5] | [12] | [13]
active: [6] 7.9 µM | [7] 176 µM | [8] 174 µM | [9] 151 µM | [14] 161 µM | [11] 66.3 µM

Cc1cccc(C(C)(C)C)c1O
not listed: [2] | [15] | [16] | [17] | [18]
inactive: all other assays above

CCCSSCCC
not listed: [2] | [5] | [10] | [15] | [16] | [17] | [18]
inactive: all other assays above

O=C1CCCCCCCCCCC1
not listed: [3] | [10] | [14] | [18]
inactive: all other assays above

CCCCOCCOC(=O)COc1ccc(Cl)cc1Cl
not listed: [2] | [15] | [16] | [17] | [18]
inactive: all other assays above

CC(C)C(=O)OCCOc1ccccc1
not listed: [2] | [3] | [5] | [6] | [15] | [16] | [17]
inactive: all other assays above

C=CCCCCCCCCO
not listed: [2] | [10] | [15] | [16] | [17] | [18]
inactive: all other assays above

C=CC(C)(O)CC/C=C(\C)CC (centres undefined)
inactive: [1] | [2] | [5] | [7] | [8] | [9] | [14] | [11] | [12] | [13]

CCCC(CC)c1ccccc1 (centres undefined)
inactive: [1] | [18] | [7] | [12] | [13]
active: [8] 158 µM | [9] 181 µM | [11] 165 µM

CCCCCCC=O
not listed: [3] | [4] | [10] | [18]
inactive: all other assays above

CC(=O)CCC1=C(C)CCCC1(C)C
active: [11] 49.1 µM
not listed: [3] | [5] | [13] | [15] | [16] | [17] | [18]
inactive: all other assays above

CCCCC1CCC(=O)O1 (centres undefined)
not listed: [10] | [15] | [16] | [17] | [18]
inactive: all other assays above
